According to publication PMC7862700, “An all-to-all approach to the identification of sequence-specific readers for epigenetic DNA modifications on cytosine”:

How the values were obtained:
Experiment in all cases: DAPPL (digital affinity profiling via proximity ligation, sequencing); 10 mM Tris-HCl pH 7.5, 50 mM NaCl, 1 mM DTT, 4% glycerol, room temperature, 30 min; GST-TFs on glutathione beads, 16-mer random dsDNA library, 0.1% formaldehyde crosslink after washing; high values mean tight binding
Settings in all cases: protein: recombinant; tags: N-terminal GST; dsDNA, one strand shown
FLI1 = molecular target: T1, FLI1 (Homo sapiens, UniProt Q01543 1-452)
T1 sequence: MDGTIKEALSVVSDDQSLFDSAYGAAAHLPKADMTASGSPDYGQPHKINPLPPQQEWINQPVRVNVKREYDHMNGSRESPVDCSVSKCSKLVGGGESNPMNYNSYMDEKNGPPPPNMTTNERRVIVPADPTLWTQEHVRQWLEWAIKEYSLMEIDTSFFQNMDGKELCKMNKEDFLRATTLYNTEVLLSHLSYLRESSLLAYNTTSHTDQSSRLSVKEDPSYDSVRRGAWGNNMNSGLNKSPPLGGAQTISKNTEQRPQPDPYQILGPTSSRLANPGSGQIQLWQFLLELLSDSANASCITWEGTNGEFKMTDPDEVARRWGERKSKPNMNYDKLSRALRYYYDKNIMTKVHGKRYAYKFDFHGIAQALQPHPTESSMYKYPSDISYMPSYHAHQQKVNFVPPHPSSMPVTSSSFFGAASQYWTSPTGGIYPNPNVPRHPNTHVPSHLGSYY
Procedure, shortened: (§1)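 Each value of binding signal is a hexamer's read frequency for a factor divided by the same hexamer's frequency in the tag-only sample. Barcoded, bead-captured GST fusions of human transcription factors made in yeast were pooled with that sample and incubated with 200 nmole of a random double-stranded 16-mer DNA library in Tris/NaCl/DTT/glycerol buffer at room temperature for 30 min. Washing, 0.1% formaldehyde crosslinking, proximity ligation, PCR and Illumina NextSeq500 sequencing followed.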

ELK1 = molecular target: T2, ELK1 (Homo sapiens, UniProt P19419 1-428)
T2 sequence: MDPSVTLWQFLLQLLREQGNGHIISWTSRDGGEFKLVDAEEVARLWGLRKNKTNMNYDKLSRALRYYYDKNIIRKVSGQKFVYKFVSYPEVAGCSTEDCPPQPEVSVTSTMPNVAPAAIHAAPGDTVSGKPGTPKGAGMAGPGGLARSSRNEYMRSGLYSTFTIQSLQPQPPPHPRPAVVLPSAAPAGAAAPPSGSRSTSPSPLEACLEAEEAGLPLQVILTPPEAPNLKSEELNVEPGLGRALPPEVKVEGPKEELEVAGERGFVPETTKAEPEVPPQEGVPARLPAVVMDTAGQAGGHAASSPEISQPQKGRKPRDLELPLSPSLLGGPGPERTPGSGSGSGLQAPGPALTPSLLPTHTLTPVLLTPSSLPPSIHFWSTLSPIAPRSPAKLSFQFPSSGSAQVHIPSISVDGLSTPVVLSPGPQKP
Procedure, shortened: as §1

GABPA = molecular target: T3, GABPA (Homo sapiens, UniProt Q06546 1-454)
T3 sequence: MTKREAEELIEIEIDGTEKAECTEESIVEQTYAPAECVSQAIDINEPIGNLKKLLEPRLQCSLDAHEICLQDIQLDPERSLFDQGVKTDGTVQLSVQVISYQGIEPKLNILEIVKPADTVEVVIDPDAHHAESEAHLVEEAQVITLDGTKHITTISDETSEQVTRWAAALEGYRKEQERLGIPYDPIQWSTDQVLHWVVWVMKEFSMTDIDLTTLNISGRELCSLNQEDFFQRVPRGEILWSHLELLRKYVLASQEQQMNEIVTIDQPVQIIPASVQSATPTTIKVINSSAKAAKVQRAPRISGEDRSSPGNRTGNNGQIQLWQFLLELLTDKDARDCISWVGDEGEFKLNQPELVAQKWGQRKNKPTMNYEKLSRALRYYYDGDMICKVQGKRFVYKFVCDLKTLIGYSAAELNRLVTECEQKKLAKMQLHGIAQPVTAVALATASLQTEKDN
Procedure, shortened: as §1

ERG = molecular target: T4, ERG (Homo sapiens, UniProt P11308 1-479)
T4 sequence: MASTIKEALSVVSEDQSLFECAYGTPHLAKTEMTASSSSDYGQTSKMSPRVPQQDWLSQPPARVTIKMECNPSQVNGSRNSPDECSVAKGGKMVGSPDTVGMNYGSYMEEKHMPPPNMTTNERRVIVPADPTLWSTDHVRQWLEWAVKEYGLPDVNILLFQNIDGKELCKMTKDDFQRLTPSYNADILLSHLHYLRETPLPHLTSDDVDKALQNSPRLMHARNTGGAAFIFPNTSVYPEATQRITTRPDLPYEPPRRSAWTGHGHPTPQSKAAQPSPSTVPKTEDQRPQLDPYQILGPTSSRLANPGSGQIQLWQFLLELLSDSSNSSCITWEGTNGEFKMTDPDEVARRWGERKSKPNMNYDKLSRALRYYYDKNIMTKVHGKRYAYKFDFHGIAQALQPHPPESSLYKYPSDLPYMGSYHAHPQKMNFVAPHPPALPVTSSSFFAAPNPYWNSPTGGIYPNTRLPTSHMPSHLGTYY
Procedure, shortened: as §1

ELF1 = ELF1 (Homo sapiens, UniProt P32519 1-619)
Procedure, shortened: as §1

EHF = molecular target: T5, EHF (Homo sapiens, UniProt Q9NZC4 1-300)
T5 sequence: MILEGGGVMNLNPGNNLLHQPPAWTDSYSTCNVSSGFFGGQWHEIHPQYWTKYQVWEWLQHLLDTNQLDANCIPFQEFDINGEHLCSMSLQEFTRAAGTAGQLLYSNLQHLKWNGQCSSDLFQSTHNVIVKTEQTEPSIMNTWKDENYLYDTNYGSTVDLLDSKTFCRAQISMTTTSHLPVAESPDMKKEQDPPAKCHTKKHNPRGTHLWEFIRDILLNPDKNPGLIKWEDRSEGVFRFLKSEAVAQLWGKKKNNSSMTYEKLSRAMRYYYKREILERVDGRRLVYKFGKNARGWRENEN
Procedure, shortened: as §1

SPI1 = SPI1 (Homo sapiens, UniProt P17947 1-270)
Procedure, shortened: as §1

SPIB = SPIB (Homo sapiens, UniProt Q01892 1-262)
Procedure, shortened: as §1

ELK3 = molecular target: T6, ELK3 (Homo sapiens, UniProt P41970 1-407)
T6 sequence: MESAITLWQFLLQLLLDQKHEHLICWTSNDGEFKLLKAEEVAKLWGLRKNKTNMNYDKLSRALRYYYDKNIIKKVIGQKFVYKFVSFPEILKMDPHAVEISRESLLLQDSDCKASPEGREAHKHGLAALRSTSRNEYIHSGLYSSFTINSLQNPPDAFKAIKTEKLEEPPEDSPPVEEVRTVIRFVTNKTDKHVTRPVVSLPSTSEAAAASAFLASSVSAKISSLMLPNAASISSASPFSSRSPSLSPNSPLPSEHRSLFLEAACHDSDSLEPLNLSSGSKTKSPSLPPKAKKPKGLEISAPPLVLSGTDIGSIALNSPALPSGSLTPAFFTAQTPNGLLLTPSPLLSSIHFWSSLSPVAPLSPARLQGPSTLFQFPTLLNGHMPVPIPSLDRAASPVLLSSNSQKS
Procedure, shortened: as §1

ELF1, sequence (P32519 whole entry): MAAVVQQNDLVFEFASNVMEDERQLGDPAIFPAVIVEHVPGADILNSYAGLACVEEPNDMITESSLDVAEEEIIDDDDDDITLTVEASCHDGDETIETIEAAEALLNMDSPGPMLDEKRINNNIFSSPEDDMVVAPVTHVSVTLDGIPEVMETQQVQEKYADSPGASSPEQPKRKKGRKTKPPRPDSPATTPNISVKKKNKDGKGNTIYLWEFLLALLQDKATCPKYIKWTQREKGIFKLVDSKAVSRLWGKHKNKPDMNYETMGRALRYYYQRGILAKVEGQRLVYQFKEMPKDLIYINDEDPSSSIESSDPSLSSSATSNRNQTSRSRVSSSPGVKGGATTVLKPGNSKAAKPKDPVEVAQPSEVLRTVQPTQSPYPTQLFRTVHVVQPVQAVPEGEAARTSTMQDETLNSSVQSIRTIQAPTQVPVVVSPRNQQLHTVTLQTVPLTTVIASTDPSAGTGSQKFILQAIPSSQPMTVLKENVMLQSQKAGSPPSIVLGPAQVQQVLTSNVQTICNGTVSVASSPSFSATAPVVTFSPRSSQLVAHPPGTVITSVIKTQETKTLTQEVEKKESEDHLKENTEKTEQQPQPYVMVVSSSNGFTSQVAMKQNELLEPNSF
SPIB, sequence (Q01892 whole entry): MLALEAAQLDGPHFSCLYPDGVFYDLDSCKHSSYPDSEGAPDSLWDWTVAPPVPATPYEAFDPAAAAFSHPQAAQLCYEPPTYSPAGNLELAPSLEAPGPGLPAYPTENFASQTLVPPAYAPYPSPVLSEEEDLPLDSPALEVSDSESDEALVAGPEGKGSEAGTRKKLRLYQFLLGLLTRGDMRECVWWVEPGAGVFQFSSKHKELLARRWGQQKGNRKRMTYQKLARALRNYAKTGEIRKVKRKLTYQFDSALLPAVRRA

In the case of TGGATG, the binding signal (FLI1) is reported as 1.33 fold enrichment (6-mer frequency, TF over GST control), the binding signal (ELK1) is reported as 1.37 fold enrichment (6-mer frequency, TF over GST control) and the binding signal (GABPA) is reported as 1.47 fold enrichment (6-mer frequency, TF over GST control). The binding signal (ERG) was 1.32 fold enrichment (6-mer frequency, TF over GST control), the binding signal (ELF1) was 1.48 fold enrichment (6-mer frequency, TF over GST control) and the binding signal (EHF) was 1.5 fold enrichment (6-mer frequency, TF over GST control). For the same sequence, the binding signal (SPI1) was 1.37 fold enrichment (6-mer frequency, TF over GST control), the binding signal (SPIB) was 1.64 fold enrichment (6-mer frequency, TF over GST control) and the binding signal (ELK3) was 1.49 fold enrichment (6-mer frequency, TF over GST control).
TCCTAA was tested, and the binding signal (FLI1) was 1.63 fold enrichment (6-mer frequency, TF over GST control), the binding signal (ELK1) was 1.34 fold enrichment (6-mer frequency, TF over GST control) and the binding signal (GABPA) was 1.41 fold enrichment (6-mer frequency, TF over GST control). The binding signal (ERG) was 1.58 fold enrichment (6-mer frequency, TF over GST control), the binding signal (ELF1) was 1.49 fold enrichment (6-mer frequency, TF over GST control) and the binding signal (EHF) was 1.27 fold enrichment (6-mer frequency, TF over GST control). For the same sequence, the binding signal (SPI1) was 1.43 fold enrichment (6-mer frequency, TF over GST control), the binding signal (SPIB) was 1.49 fold enrichment (6-mer frequency, TF over GST control) and the binding signal (ELK3) was 1.43 fold enrichment (6-mer frequency, TF over GST control).
For AACCCG, the binding signal (FLI1) was 1.36 fold enrichment (6-mer frequency, TF over GST control), the binding signal (ELK1) was 1.44 fold enrichment (6-mer frequency, TF over GST control) and the binding signal (GABPA) was 1.31 fold enrichment (6-mer frequency, TF over GST control). For the same sequence, the binding signal (ERG) was 1.46 fold enrichment (6-mer frequency, TF over GST control), the binding signal (ELF1) was 1.5 fold enrichment (6-mer frequency, TF over GST control) and the binding signal (EHF) was 1.54 fold enrichment (6-mer frequency, TF over GST control). For the same sequence, the binding signal (SPI1) was 1.36 fold enrichment (6-mer frequency, TF over GST control), the binding signal (SPIB) was 1.46 fold enrichment (6-mer frequency, TF over GST control) and the binding signal (ELK3) was 1.49 fold enrichment (6-mer frequency, TF over GST control).
In the case of CTCCCC, the binding signal (FLI1) is reported as 1.44 fold enrichment (6-mer frequency, TF over GST control), the binding signal (ELK1) is reported as 1.31 fold enrichment (6-mer frequency, TF over GST control) and the binding signal (GABPA) is reported as 1.41 fold enrichment (6-mer frequency, TF over GST control). For the same sequence, the binding signal (ERG) was 1.45 fold enrichment (6-mer frequency, TF over GST control), the binding signal (ELF1) was 1.45 fold enrichment (6-mer frequency, TF over GST control) and the binding signal (EHF) was 1.56 fold enrichment (6-mer frequency, TF over GST control). For the same sequence, the binding signal (SPI1) was 1.3 fold enrichment (6-mer frequency, TF over GST control), the binding signal (SPIB) was 1.38 fold enrichment (6-mer frequency, TF over GST control) and the binding signal (ELK3) was 1.4 fold enrichment (6-mer frequency, TF over GST control).
TAATTG was tested, and the binding signal (FLI1) was 1.38 fold enrichment (6-mer frequency, TF over GST control), the binding signal (ELK1) was 1.43 fold enrichment (6-mer frequency, TF over GST control) and the binding signal (GABPA) was 1.38 fold enrichment (6-mer frequency, TF over GST control). The binding signal (ERG) was 1.27 fold enrichment (6-mer frequency, TF over GST control), the binding signal (ELF1) was 1.3 fold enrichment (6-mer frequency, TF over GST control) and the binding signal (EHF) was 1.37 fold enrichment (6-mer frequency, TF over GST control). For the same sequence, the binding signal (SPI1) was 1.47 fold enrichment (6-mer frequency, TF over GST control), the binding signal (SPIB) was 1.37 fold enrichment (6-mer frequency, TF over GST control) and the binding signal (ELK3) was 1.5 fold enrichment (6-mer frequency, TF over GST control).
TATTAT was tested, and the binding signal (FLI1) was 1.3 fold enrichment (6-mer frequency, TF over GST control), the binding signal (ELK1) was 1.27 fold enrichment (6-mer frequency, TF over GST control) and the binding signal (GABPA) was 1.21 fold enrichment (6-mer frequency, TF over GST control). The binding signal (ERG) was 1.25 fold enrichment (6-mer frequency, TF over GST control), the binding signal (ELF1) was 1.25 fold enrichment (6-mer frequency, TF over GST control) and the binding signal (EHF) was 1.25 fold enrichment (6-mer frequency, TF over GST control). For the same sequence, the binding signal (SPI1) was 1.2 fold enrichment (6-mer frequency, TF over GST control), the binding signal (SPIB) was 1.24 fold enrichment (6-mer frequency, TF over GST control) and the binding signal (ELK3) was 1.12 fold enrichment (6-mer frequency, TF over GST control).
TACGAT was tested, and the binding signal (FLI1) was 1.14 fold enrichment (6-mer frequency, TF over GST control), the binding signal (ELK1) was 1.09 fold enrichment (6-mer frequency, TF over GST control) and the binding signal (GABPA) was 1.17 fold enrichment (6-mer frequency, TF over GST control). The binding signal (ERG) was 1.11 fold enrichment (6-mer frequency, TF over GST control), the binding signal (ELF1) was 1.11 fold enrichment (6-mer frequency, TF over GST control) and the binding signal (EHF) was 1.03 fold enrichment (6-mer frequency, TF over GST control). For the same sequence, the binding signal (SPI1) was 1.09 fold enrichment (6-mer frequency, TF over GST control), the binding signal (SPIB) was 1.14 fold enrichment (6-mer frequency, TF over GST control) and the binding signal (ELK3) was 1.09 fold enrichment (6-mer frequency, TF over GST control).
